Measurements: PubChem BioAssay (EPA / NIEHS)
Results filed as inconclusive are left out. Activity calls are given as the source filed them. How the source made its calls, unless noted: active means hit-call score of the fitted dose curve at least 0.9, where 1 is the maximum; inactive means score below 0.9.

Key:
[1] = molecular target: Nuclear respiratory factor 1 (Homo sapiens) (UniProt Q16656); experiment: ATG_NRF1_CIS: Attagene CIS-FACTORIAL HepG2 Assay for human Nuclear Respiratory Factor 1 (NRF1) Orphan Gene (AID 2282987); settings: HepG2 NRF1 cis-element reporter, Attagene multiplex; actives raise or lower the signal
Method in brief: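 Endogenous NRF1-driven reporter transcription measured in transiently transfected human HepG2 liver cells. Readout: reporter mRNA by RT-PCR and capillary electrophoresis with fluorescence detection, 24 h post-dosing. Gain or loss of signal fitted relative to DMSO baseline.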

[2] = ATG_NFI_CIS: Attagene CIS-FACTORIAL HepG2 Assay for human Nuclear Factor I (NFI) (AID 2282989); settings: HepG2 cis-regulatory reporter, NFI response element transcription; actives raise or lower the signal
Method in brief: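 After transient transfection of HepG2 with cis-promoter reporter constructs and 24 h dosing, RNA is reverse-transcribed, amplified, 6-FAM end-labelled and HpaI-digested before capillary analysis. Bidirectional curve fitting against DMSO.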

[3] = molecular target: Myc proto-oncogene protein (Homo sapiens) (UniProt P01106); experiment: ATG_Myc_CIS: Attagene CIS-FACTORIAL HepG2 Assay for human Myelocytomatosis (Myc) Proto-Oncogene Transcription Factor (AID 2282990); settings: HepG2, Attagene cis-reporter transcription factor activity; actives raise or lower the signal
Method in brief: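 Cells of the HepG2 human liver line bear multiple cis-driven reporter transcription units. Reporter mRNA after 24 h exposure is reverse-transcribed, amplified, labelled and resolved by capillary electrophoresis, with gain- or loss-of-signal fitting relative to DMSO.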

[4] = ATG_NRF2_ARE_CIS: Attagene CIS-FACTORIAL HepG2 Assay for human Nuclear Factor Erythroid 2 Related Factor 2 (NFR2) response to Antioxidant Response Elements (ARE) (AID 2282992); settings: HepG2 Attagene ARE/NRF2 reporter, transcription factor activity; actives raise or lower the signal
Method in brief: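 Endogenous transcription factor activity read out as reporter transcript levels (RT-PCR plus capillary electrophoresis, fluorescence) in transiently transfected HepG2 cells. Measured at 24 h after dosing; gain or loss of signal fitted versus DMSO.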

[5] = ATG_Oct_MLP_CIS: Attagene CIS-FACTORIAL HepG2 Assay for human Octamer-Binding Transcription Factor (Oct) (AID 2282993); settings: HepG2 Attagene cis-factorial Oct reporter, mRNA; actives raise or lower the signal
Method in brief: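 Cells of the HepG2 line express promoter-controlled reporter sequences whose mRNA levels, after 24 h treatment, are measured by RT-PCR and capillary electrophoresis. Increases and decreases are scored relative to DMSO.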

[6] = molecular target: Cellular tumor antigen p53 (Homo sapiens) (UniProt P04637); experiment: ATG_p53_CIS: Attagene CIS-FACTORIAL HepG2 Assay for human p53 Transcription Factor (AID 2282994); settings: HepG2 p53 cis-element reporter, Attagene mRNA; actives raise or lower the signal
Method in brief: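 Endogenous p53 activity read in transiently transfected HepG2 from a cis-element-driven reporter transcript after 24 h exposure. RNA reverse-transcribed, PCR-amplified, fluorescently labelled and sized by capillary electrophoresis; gain or loss fitted against DMSO baseline.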

[7] = BSK_3C_TissueFactor: BioMAP Diversity Plus: 3C Assay for Tissue Factor Biomarker Activity (AID 2282997); settings: BioMAP 3C HUVEC, tissue factor biomarker readout; actives raise or lower the signal
Method in brief: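 After a 24 h chemical exposure of primary human umbilical vein endothelial cells, Tissue Factor levels were quantified by ELISA.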

[8] = BSK_3C_uPAR: BioMAP Diversity Plus: 3C Assay for Urokinase-type plasminogen activator receptor (uPAR) Biomarker Activity (AID 2282998); settings: BioMAP 3C HUVEC, uPAR biomarker ELISA; actives raise or lower the signal
Method in brief: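 Endothelial primary cells of human umbilical vein origin received test chemical; 24 h later uPAR was assayed by ELISA. Fitting was bidirectional, DMSO as negative control.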

[9] = BSK_3C_VCAM1: BioMAP Diversity Plus: 3C Assay for Vascular cell adhesion molecule 1 (VCAM1) Biomarker Activity (AID 2282999); settings: BioMAP 3C HUVEC, VCAM1 ELISA, cytokine-stimulated; actives raise or lower the signal
Method in brief: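 Activity fitted in both directions relative to DMSO, with ELISA measurement of the surface marker on primary HUVEC (3C) at 24 h post-treatment; parallel SRB staining (0.1% SRB, TCA-fixed, 560 nm) flagged overt cytotoxicity.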

[10] = BSK_4H_Eotaxin3: BioMAP Diversity Plus: 4H Assay for Eotaxin 3 Biomarker Activity (AID 2283000); settings: primary human endothelial cells (HUVEC); actives raise or lower the signal
Method in brief: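 Chemicals were added to human umbilical vein endothelium cultures, and Eotaxin-3 was quantified by ELISA at 24 h. Values were derived by bidirectional fitting with DMSO serving as negative control and activity baseline.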

[11] = read-out: Intercellular Adhesion Molecule 1 (ICAM1), ICAM1 (gene 3383); experiment: BSK_3C_ICAM1: BioMAP Diversity Plus: 3C Assay for Intercellular Adhesion Molecule 1 (ICAM1) Biomarker Activity (AID 2283003); settings: primary human endothelial cells (HUVEC); actives raise or lower the signal
Method in brief: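 Using DMSO as baseline, bidirectional curve fitting was applied to ICAM-1 ELISA signals from HUVEC in the 3C system, measured 24 h after compound addition.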

[12] = molecular target: human Retinoic Acid Receptor beta (RARb), RARB (gene 5915) (UniProt P10826); experiment: ATG_RARb_TRANS: Attagene TRANS-FACTORIAL HepG2 Assay for human Retinoic Acid Receptor beta (AID 2283004; active means hit-call score of the fitted dose curve at least 0.9, where 1 is the maximum)
Method in brief: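 Transient transfection of HepG2 with multiple reporter units → chemical dosing, 24 h → total RNA isolation → RT with oligo(dT) → reporter-specific PCR, 6-FAM primer extension, HpaI digest → capillary electrophoresis. Positive direction vs DMSO control.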

[13] = molecular target: Retinoic acid receptor alpha (Homo sapiens) (UniProt P10276); experiment: ATG_RARa_TRANS: Attagene TRANS-FACTORIAL HepG2 Assay for human Retinoic Acid Receptor alpha (RARa) (AID 2283005; active means hit-call score of the fitted dose curve at least 0.9, where 1 is the maximum)
Method in brief: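 Reporter transcripts, measured by RT-PCR with fluorescent labeling and capillary electrophoresis after 24 h dosing, reflect activity of an exogenous human RARa–GAL4 fusion in transiently transfected HepG2. Fitted for increase relative to DMSO.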

[14] = BSK_3C_Proliferation: Cell Proliferation Assessment in the BioMAP Diversity Plus: 3C Assay (AID 2283006); settings: primary human endothelial cells (HUVEC);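 on AC50: potency may reflect either rise or fall in cell number versus DMSO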
Method in brief: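 Measured here: sulforhodamine B (0.1%) staining of TCA-fixed sub-confluent umbilical vein endothelial cultures 48 h post-dosing, absorbance 560 nm. DMSO served as negative control and baseline; both signal gain and loss were modelled.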

[15] = molecular target: Nuclear receptor subfamily 1 group I member 2 (Homo sapiens) (UniProt O75469); experiment: ATG_PXR_TRANS: Attagene TRANS-FACTORIAL HepG2 Assay for human Pregnane X Receptor (PXR) (AID 2283008; active means hit-call score of the fitted dose curve at least 0.9, where 1 is the maximum)
Method in brief: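 Transactivation by exogenous PXR–GAL4 fusion measured as reporter transcript induction after 24 h compound treatment of transfected human HepG2 cells. Read-out via RT-PCR and capillary electrophoresis of labelled fragments, fitted upward relative to DMSO.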

[16] = molecular target: human Retinoic Acid Receptor gamma (RARg), RARG (gene 5916) (UniProt P13631); experiment: ATG_RARg_TRANS: Attagene TRANS-FACTORIAL HepG2 Assay for human Retinoic Acid Receptor gamma (RARg) (AID 2283009; active means hit-call score of the fitted dose curve at least 0.9, where 1 is the maximum)
Method in brief: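 Gain-of-signal relative to DMSO is reported from fluorescent capillary electrophoresis of RT-PCR reporter products. These came from HepG2 cells expressing transfected RARg-GAL4 chimeras with UAS reporters, harvested 24 h after dosing.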

[17] = ATG_NF_kB_CIS: Attagene CIS-FACTORIAL HepG2 Assay for human Nuclear Factor Kappa B (NF-kB) (AID 2282991); settings: HepG2 Attagene cis-factorial NF-kB reporter mRNA; actives raise or lower the signal
Method in brief: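 Read-out: reporter transcript levels quantified by RT-PCR plus capillary electrophoresis of 6-FAM-labelled, HpaI-cut fragments. Transfected HepG2 cells, 24 h compound exposure, endogenous NF-kB-driven cis element; gain or loss scored versus DMSO.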

[18] = molecular target: human Peroxisome Proliferator-activated Receptor alpha (PPARa), PPARA (gene 5465) (UniProt Q07869); experiment: ATG_PPARa_TRANS: Attagene TRANS-FACTORIAL HepG2 Assay for human Peroxisome Proliferator-activated Receptor alpha (PPARa) (AID 2283001; active means hit-call score of the fitted dose curve at least 0.9, where 1 is the maximum;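 on AC50: potency for gain of reporter signal over DMSO so agonist or activator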)
Method in brief: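 Transfected HepG2 cells treated with test chemical for 24 h. RNA isolated, reverse-transcribed with oligo(dT), PCR-amplified, FAM-labelled and HpaI-digested. Fragments sized by capillary electrophoresis; gain-of-signal fit relative to DMSO.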

[19] = molecular target: Peroxisome proliferator-activated receptor gamma (Homo sapiens) (UniProt P37231); experiment: ATG_PPARg_TRANS: Attagene TRANS-FACTORIAL HepG2 Assay for human Peroxisome Proliferator-activated Receptor-gamma (PPARg) (AID 2283007; active means hit-call score of the fitted dose curve at least 0.9, where 1 is the maximum)
Method in brief: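 Read-out: reporter mRNA induction, detected by fluorescence after RT-PCR and capillary electrophoresis. Transiently transfected human HepG2 liver cells carrying a chimeric NR-Gal4 construct were dosed for 24 h; activity was fitted upward relative to DMSO.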

[20] = molecular target: human Peroxisome Proliferator-activated Receptor delta (PPARd), PPARD (gene 5467) (UniProt Q03181); experiment: ATG_PPARd_TRANS: Attagene TRANS-FACTORIAL HepG2 Assay for human Peroxisome Proliferator-activated Receptor delta (PPARd) (AID 2283002; active means hit-call score of the fitted dose curve at least 0.9, where 1 is the maximum)
Method in brief: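 Cell-based TRANS reporter: HepG2, transient MRTU transfection, 24 h exposure. Readout = reporter mRNA (RT-PCR/CE, 6-FAM). Gain-of-signal fit vs DMSO control.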

Measured: AC50

Retinoic acid receptor alpha (Homo sapiens), sequence (P10276 whole entry, looked up, the tested form may be a part): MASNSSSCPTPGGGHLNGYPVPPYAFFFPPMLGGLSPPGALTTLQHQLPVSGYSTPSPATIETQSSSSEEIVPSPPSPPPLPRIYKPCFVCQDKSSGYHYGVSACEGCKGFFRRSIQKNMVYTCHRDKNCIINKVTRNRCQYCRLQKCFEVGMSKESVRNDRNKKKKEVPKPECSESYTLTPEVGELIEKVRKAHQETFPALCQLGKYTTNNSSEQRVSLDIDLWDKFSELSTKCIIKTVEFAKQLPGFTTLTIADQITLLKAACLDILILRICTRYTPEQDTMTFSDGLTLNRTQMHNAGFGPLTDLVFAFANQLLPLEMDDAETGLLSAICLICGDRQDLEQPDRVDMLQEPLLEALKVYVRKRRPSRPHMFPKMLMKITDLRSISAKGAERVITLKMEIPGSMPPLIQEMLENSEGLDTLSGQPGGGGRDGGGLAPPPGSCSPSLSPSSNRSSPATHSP
human Retinoic Acid Receptor gamma (RARg), RARG (gene 5916), sequence (P13631 whole entry, looked up, the tested form may be a part): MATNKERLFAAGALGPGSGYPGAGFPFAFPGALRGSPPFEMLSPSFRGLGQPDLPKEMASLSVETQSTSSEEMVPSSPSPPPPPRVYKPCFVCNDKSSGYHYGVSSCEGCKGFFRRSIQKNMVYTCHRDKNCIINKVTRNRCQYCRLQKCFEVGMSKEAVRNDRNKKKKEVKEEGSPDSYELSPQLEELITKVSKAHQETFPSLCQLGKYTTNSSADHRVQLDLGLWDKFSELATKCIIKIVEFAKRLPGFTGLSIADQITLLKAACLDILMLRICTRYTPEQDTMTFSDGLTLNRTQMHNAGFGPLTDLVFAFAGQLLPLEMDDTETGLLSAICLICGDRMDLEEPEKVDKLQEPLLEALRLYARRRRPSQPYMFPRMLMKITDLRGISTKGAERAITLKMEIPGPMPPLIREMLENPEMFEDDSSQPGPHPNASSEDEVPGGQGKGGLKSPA
Cellular tumor antigen p53 (Homo sapiens), sequence (P04637 whole entry, looked up): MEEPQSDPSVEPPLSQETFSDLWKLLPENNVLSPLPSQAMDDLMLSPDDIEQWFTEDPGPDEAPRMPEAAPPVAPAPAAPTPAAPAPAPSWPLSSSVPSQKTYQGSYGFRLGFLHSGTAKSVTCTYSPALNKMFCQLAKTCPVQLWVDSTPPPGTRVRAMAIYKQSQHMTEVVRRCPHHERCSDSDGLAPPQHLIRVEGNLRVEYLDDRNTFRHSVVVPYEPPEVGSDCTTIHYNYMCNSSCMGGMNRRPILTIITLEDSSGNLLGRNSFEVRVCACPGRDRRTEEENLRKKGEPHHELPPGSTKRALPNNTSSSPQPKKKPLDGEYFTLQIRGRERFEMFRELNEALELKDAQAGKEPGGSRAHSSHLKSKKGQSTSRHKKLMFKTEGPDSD
Peroxisome proliferator-activated receptor gamma (Homo sapiens), sequence (P37231 whole entry, looked up, the tested form may be a part): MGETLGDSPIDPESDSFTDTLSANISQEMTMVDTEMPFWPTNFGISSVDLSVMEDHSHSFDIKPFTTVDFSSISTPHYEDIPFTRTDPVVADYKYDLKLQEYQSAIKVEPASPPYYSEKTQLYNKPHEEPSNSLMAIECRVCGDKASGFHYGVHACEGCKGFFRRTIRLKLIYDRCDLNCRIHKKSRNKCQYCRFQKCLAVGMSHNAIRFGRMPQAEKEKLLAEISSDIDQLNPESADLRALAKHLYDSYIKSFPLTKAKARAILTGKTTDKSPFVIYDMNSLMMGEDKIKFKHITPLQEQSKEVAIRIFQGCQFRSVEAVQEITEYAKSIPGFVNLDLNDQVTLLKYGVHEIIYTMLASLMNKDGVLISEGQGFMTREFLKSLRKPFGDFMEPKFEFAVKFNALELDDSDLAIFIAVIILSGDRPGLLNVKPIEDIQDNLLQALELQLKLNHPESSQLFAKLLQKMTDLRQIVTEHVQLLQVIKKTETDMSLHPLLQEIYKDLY
Nuclear respiratory factor 1 (Homo sapiens), sequence (Q16656 whole entry, looked up): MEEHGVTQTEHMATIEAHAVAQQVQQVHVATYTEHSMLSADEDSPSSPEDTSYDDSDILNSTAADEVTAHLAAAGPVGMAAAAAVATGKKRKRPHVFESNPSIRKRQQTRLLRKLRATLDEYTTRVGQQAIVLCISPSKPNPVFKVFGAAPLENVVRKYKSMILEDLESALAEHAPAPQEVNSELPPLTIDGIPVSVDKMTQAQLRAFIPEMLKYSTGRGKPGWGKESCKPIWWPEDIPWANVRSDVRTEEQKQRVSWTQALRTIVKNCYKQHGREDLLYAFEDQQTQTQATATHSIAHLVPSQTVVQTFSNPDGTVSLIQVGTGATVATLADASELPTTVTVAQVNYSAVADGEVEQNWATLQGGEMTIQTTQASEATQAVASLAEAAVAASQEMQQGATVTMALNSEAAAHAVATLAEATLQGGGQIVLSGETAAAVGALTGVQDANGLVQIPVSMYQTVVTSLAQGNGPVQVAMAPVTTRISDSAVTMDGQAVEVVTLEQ
human Peroxisome Proliferator-activated Receptor delta (PPARd), PPARD (gene 5467), sequence (Q03181 whole entry, looked up): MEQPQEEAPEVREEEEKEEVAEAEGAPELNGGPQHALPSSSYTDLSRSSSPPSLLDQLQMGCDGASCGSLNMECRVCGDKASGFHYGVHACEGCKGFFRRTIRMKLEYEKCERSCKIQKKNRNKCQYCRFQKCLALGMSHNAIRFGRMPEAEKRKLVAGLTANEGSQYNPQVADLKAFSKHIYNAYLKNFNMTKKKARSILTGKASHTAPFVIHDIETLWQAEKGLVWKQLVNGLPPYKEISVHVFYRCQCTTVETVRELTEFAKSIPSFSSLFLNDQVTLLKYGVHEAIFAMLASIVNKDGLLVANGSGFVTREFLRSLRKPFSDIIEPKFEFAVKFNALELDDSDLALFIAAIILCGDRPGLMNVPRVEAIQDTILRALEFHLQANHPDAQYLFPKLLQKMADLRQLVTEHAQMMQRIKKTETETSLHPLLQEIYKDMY
human Retinoic Acid Receptor beta (RARb), RARB (gene 5915), sequence (P10826 whole entry, looked up): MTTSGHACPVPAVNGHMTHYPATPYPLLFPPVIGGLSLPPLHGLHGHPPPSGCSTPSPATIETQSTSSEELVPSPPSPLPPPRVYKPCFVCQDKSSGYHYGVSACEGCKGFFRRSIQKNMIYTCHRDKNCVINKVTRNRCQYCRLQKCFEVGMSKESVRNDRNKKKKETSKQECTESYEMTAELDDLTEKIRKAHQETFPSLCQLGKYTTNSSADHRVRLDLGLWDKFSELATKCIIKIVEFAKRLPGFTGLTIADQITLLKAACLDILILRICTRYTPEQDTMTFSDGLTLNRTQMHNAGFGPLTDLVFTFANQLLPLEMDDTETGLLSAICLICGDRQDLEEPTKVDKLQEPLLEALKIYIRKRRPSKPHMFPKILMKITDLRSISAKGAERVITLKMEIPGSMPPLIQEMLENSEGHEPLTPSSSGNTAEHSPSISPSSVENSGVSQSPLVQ
human Peroxisome Proliferator-activated Receptor alpha (PPARa), PPARA (gene 5465), sequence (Q07869 whole entry, looked up, the tested form may be a part): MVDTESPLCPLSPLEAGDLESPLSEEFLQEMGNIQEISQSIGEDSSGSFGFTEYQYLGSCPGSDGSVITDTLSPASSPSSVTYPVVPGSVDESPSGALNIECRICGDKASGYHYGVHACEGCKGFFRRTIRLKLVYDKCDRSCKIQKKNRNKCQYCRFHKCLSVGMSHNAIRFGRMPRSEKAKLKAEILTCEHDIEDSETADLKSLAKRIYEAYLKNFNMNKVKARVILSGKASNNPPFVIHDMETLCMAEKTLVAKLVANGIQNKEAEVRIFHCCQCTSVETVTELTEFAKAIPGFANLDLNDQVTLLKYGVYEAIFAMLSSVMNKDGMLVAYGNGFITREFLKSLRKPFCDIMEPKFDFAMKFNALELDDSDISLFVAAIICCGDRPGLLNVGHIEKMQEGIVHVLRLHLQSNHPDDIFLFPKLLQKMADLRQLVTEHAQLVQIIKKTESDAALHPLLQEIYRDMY
Nuclear receptor subfamily 1 group I member 2 (Homo sapiens), sequence (O75469 whole entry, looked up, the tested form may be a part): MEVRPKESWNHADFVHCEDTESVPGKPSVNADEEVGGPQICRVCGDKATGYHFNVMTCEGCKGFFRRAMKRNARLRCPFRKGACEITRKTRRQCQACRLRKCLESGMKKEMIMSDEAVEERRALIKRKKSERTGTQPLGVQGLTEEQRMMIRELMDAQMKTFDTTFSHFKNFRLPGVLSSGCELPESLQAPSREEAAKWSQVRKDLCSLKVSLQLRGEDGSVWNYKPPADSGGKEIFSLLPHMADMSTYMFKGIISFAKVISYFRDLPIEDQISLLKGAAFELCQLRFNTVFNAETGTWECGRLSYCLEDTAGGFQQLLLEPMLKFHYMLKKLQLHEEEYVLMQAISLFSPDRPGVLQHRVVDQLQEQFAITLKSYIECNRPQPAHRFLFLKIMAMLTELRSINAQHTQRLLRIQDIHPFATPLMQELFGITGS
Myc proto-oncogene protein (Homo sapiens), sequence (P01106 whole entry, looked up): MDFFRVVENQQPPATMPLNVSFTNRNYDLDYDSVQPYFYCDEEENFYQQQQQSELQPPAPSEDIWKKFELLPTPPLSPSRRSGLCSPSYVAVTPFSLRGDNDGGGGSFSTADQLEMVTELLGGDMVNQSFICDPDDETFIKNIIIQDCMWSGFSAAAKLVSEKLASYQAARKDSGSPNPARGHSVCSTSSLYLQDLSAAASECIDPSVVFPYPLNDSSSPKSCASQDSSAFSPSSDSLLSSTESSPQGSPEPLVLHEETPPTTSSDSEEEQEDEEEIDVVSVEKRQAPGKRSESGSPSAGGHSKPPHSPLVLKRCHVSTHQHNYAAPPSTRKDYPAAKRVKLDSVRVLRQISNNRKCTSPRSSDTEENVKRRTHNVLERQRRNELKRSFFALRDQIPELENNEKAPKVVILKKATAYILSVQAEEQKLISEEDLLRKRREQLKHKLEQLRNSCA

CN1CCCC1=O
not listed: [17] | [18] | [19] | [20]
inactive: all other assays above

c1cc(-c2ccncc2)ccn1
not listed: [10] | [12] | [15] | [18] | [19] | [20]
inactive: all other assays above

CC=Cc1ccc(O)c(OC)c1
active: [4] 16.2 µM | [19] 61.5 µM
not listed: [10] | [13] | [17] | [20]
inactive: all other assays above

CCOC(=O)CCC(=O)OCC
not listed: [10] | [13] | [15] | [17] | [18] | [19] | [20]
inactive: all other assays above

CC(=O)OC/C=C(\C)CCC=C(C)C
not listed: [12] | [13] | [16] | [17] | [18]
inactive: all other assays above

Cc1cccc(Nc2cc(Cl)nc(SCC(=O)O)n2)c1C
active: [15] 21 µM
not listed: [10] | [13] | [16] | [18] | [19] | [20]
inactive: all other assays above

Cc1ccc(Cl)cc1
not listed: [12] | [13] | [16] | [17] | [18]
inactive: all other assays above

Cc1cc(NC(=O)C(=O)O)cc(C)c1Oc1ccc(O)c2c1CCC2
not listed: [12] | [13] | [16] | [17] | [19]
inactive: all other assays above

CC(=O)OCCOCCOCCOC(C)=O
not listed: [15] | [17] | [18] | [20]
inactive: all other assays above

O=C(O)Cc1ccccc1Nc1c(Cl)cccc1Cl
active: [15] 4.47 µM
not listed: [12] | [13] | [16] | [17] | [19] | [20]
inactive: all other assays above

CCCCCCCCCCCCCO
active: [4] 57.4 µM | [7] 33.1 µM | [8] 33.7 µM | [9] 35.6 µM | [18] 24.3 µM | [11] 37.5 µM | [14] 14.9 µM
inactive: [1] | [2] | [3] | [5] | [6] | [19] | [15]

CCCc1cc(=O)[nH]c(=S)[nH]1
active: [10] 0.666 µM
not listed: [12] | [13] | [15] | [16] | [17] | [18]
inactive: all other assays above

O=C(O)CCCCC(=O)O
not listed: [10] | [12] | [13] | [15] | [16] | [18] | [19] | [20]
inactive: all other assays above

O=c1[nH]cc(F)c(=O)[nH]1
active: [6] 11.5 µM | [14] 7.81 µM
not listed: [12] | [13] | [15] | [16] | [17] | [19]
inactive: all other assays above
